Reference: PubChem BioAssay AID1159580 (chemical genetic matrix, 2015)
In all, about 5,500 compounds went through this assay and about 2,000 (36%) were called active. Not shown: some 18% with an inconclusive outcome. Rule as the data show it: active = normalized growth mostly below about 0.91 (no sharp cut-off); inconclusive = no clear call, values can overlap the other calls; inactive = mostly above about 0.92. Some of the results follow.

Assay: chemical genetic growth profiling, strain panel (AID 1159580);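 also: tested at 20 µM; growth read once vehicle control cultures reached saturation at 30 °C; 1 = growth at the plate median or of vehicle wells; lower values mean less growth of the strain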
Conditions: growth OD

Measured: normalized growth

CC(C)NC[C@H](O)COc1cccc2ccccc12
inactive: S. cerevisiae deletion strains, locus YJR066W, strain TOR1, hits give low values 0.996 | S. cerevisiae deletion strains, locus YKL009W, strain mrt4, hits give low values 1.03 | S. cerevisiae deletion strains, locus YKL068W, hits give low values 1.01 | S. cerevisiae deletion strains, locus YKL085W, strain MDH1 (second series), hits give low values 0.999 | S. cerevisiae deletion strains, locus YKL085W, strain MDH1, hits give low values 0.999 | S. cerevisiae deletion strains, locus YKL160W, strain elf1, hits give low values 0.992 | S. cerevisiae deletion strains, locus YKR001C, strain vps1, hits give low values 1.04 | S. cerevisiae deletion strains, locus YKR026C, strain gcn3, hits give low values 0.978 | S. cerevisiae deletion strains, locus YKR091W, strain srl3, hits give low values 0.99 | S. cerevisiae deletion strains, locus YLL001W, strain dnm1, hits give low values 0.98 | S. cerevisiae deletion strains, locus YLL026W, hits give low values 0.98 | S. cerevisiae deletion strains, locus YLL041C, strain sdh2, hits give low values 0.997 | S. cerevisiae deletion strains, locus YLR027C, strain aat2, hits give low values 0.987 | S. cerevisiae deletion strains, locus YLR039C, strain RIC1, hits give low values 1.05 | S. cerevisiae deletion strains, locus YLR058C, strain SHM2, hits give low values 1.01 | S. cerevisiae deletion strains, locus YLR102C, strain apc9, hits give low values 1.02 | S. cerevisiae deletion strains, locus YLR113W, strain HOG1, hits give low values 1 | S. cerevisiae deletion strains, locus YLR221C, strain rsa3, hits give low values 0.991 | S. cerevisiae deletion strains, locus YLR258W, strain gsy2, hits give low values 0.985 | S. cerevisiae deletion strains, locus YLR262C, strain YPT6 (second series), hits give low values 0.974 | S. cerevisiae deletion strains, locus YLR262C, strain YPT6, hits give low values 1.02 | S. cerevisiae deletion strains, locus YLR268W, strain sec22, hits give low values 1.01 | S. cerevisiae deletion strains, locus YLR320W, strain mms22, hits give low values 0.973 | S. cerevisiae deletion strains, locus YLR330W, strain CHS5, hits give low values 1.01 | S. cerevisiae deletion strains, locus YLR342W, strain FKS1 (second series), hits give low values 0.963 | S. cerevisiae deletion strains, locus YLR342W, strain FKS1, hits give low values 0.986 | S. cerevisiae deletion strains, locus YLR357W, strain rsc2, hits give low values 0.978 | S. cerevisiae deletion strains, locus YLR370C, strain arc18, hits give low values 0.999 | S. cerevisiae deletion strains, locus YLR371W, strain rom2, hits give low values 1.03 | S. cerevisiae deletion strains, locus YLR384C, strain iki3, hits give low values 0.963 | S. cerevisiae deletion strains, locus YLR418C, strain cdc73, hits give low values 1.02 | S. cerevisiae deletion strains, locus YML016C, strain PPZ1, hits give low values 1 | S. cerevisiae deletion strains, locus YML032C, strain rad52, hits give low values 0.997 | S. cerevisiae deletion strains, locus YML120C, strain ndi1, hits give low values 1 | S. cerevisiae deletion strains, locus YML124C, strain tub3, hits give low values 1.02 | S. cerevisiae deletion strains, locus YMR058W, strain fet3, hits give low values 0.995 | S. cerevisiae deletion strains, locus YMR078C, strain ctf18, hits give low values 1.03 | S. cerevisiae deletion strains, locus YMR125W, strain sto1, hits give low values 0.966 | S. cerevisiae deletion strains, locus YMR129W, hits give low values 0.988 | S. cerevisiae deletion strains, locus YMR205C, strain PFK2, hits give low values 0.971 | S. cerevisiae deletion strains, locus YMR223W, strain ubp8, hits give low values 1.06 | S. cerevisiae deletion strains, locus YMR231W, strain pep5, hits give low values 0.988 | S. cerevisiae deletion strains, locus YMR263W, strain SAP30, hits give low values 1.01 | S. cerevisiae deletion strains, locus YMR307W, strain GAS1, hits give low values 1.06 | S. cerevisiae deletion strains, locus YNL067W, strain RPL9B, hits give low values 1.03 | S. cerevisiae deletion strains, locus YNL071W, strain lat1, hits give low values 0.997 | S. cerevisiae deletion strains, locus YNL183C, strain NPR1, hits give low values 0.995 | S. cerevisiae deletion strains, locus YNL209W, strain ssb2, hits give low values 0.987 | S. cerevisiae deletion strains, locus YNL233W, strain BNI4, hits give low values 1.02 | S. cerevisiae deletion strains, locus YNL248C, strain rpa49, hits give low values 0.989 | S. cerevisiae deletion strains, locus YNL250W, strain rad50, hits give low values 1.04 | S. cerevisiae deletion strains, locus YNL271C, strain bni1, hits give low values 1.02 | S. cerevisiae deletion strains, locus YNL298W, strain CLA4, hits give low values 1.01 | S. cerevisiae deletion strains, locus YNL307C, strain MCK1, hits give low values 1.02 | S. cerevisiae deletion strains, locus YNL322C, strain KRE1 (second series), hits give low values 0.977 | S. cerevisiae deletion strains, locus YNL322C, strain KRE1, hits give low values 1.01 | S. cerevisiae deletion strains, locus YNR049C, strain mso1, hits give low values 0.989 | S. cerevisiae deletion strains, locus YNR052C, strain pop2, hits give low values 1.01 | S. cerevisiae deletion strains, locus YOL012C, strain htz1 0.826 | S. cerevisiae deletion strains, locus YOL147C, strain pex11, hits give low values 1.02 | S. cerevisiae deletion strains, locus YOR001W, strain rrp6, hits give low values 0.994 | S. cerevisiae deletion strains, locus YOR061W, strain CKA2, hits give low values 1 | S. cerevisiae deletion strains, locus YOR069W, strain VPS5, hits give low values 1.01 | S. cerevisiae deletion strains, locus YOR070C, strain gyp1, hits give low values 0.998 | S. cerevisiae deletion strains, locus YOR080W, strain dia2, hits give low values 0.977 | S. cerevisiae deletion strains, locus YOR083W, strain WHI5, hits give low values 1.01 | S. cerevisiae deletion strains, locus YOR106W, strain vam3, hits give low values 0.997 | S. cerevisiae deletion strains, locus YOR136W, strain idh2, hits give low values 1.03 | S. cerevisiae deletion strains, locus YOR144C, strain elg1, hits give low values 1.02 | S. cerevisiae deletion strains, locus YOR184W, strain ser1, hits give low values 1.03 | S. cerevisiae deletion strains, locus YOR231W, strain MKK1, hits give low values 1.02 | S. cerevisiae deletion strains, locus YOR265W, strain rbl2, hits give low values 0.988 | S. cerevisiae deletion strains, locus YOR270C, strain vph1, hits give low values 1.03 | S. cerevisiae deletion strains, locus YOR290C, strain snf2, hits give low values 0.988 | S. cerevisiae deletion strains, locus YOR316C, strain cot1, hits give low values 1.03 | S. cerevisiae deletion strains, locus YPL051W, strain arl3, hits give low values 0.993 | S. cerevisiae deletion strains, locus YPL055C, strain LGE1, hits give low values 1.02 | S. cerevisiae deletion strains, locus YPL078C, strain atp4, hits give low values 1.01 | S. cerevisiae deletion strains, locus YPL106C, strain sse1, hits give low values 0.98 | S. cerevisiae deletion strains, locus YPL240C, strain hsp82, hits give low values 0.999 | S. cerevisiae deletion strains, locus YPL241C, strain CIN2, hits give low values 1.01 | S. cerevisiae deletion strains, locus YPL256C, strain CLN2, hits give low values 1.07 | S. cerevisiae deletion strains, locus YPR119W, strain clb2, hits give low values 1.03 | S. cerevisiae deletion strains, locus YPR141C, strain kar3, hits give low values 1.02 | S. cerevisiae deletion strains, locus YPR163C, strain tif3, hits give low values 1.02 | S. cerevisiae deletion strains, locus YPR167C, strain met16, hits give low values 1.03 | S. cerevisiae deletion strains, strain wtn01, hits give low values 1.01 | S. cerevisiae strains, strain wild type, hits give low values 1.01
